Screening data: PubChem BioAssay, several laboratories
ARNT TACC3 PPI: disrupts binding between human ARNT and TACC3; Q9Y6A5; AlphaScreen His-ARNT PAS-B/GST-TACC3 binding, luminescence; TACC3 fragment carries E629A point mutation; inhibition, % at 9.99 µM; 390,000 tested, 0.66% active; AID 623870;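 active = mean inhibition of replicates at least 50% and at least half of replicates each reaching 50%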;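 note: 0% = complete ARNT plus TACC3 wells and 100% = ARNT alone without TACC3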
N-glyco inh: blocks N-linked glycosylation in D54 reporter cells | D54 ERlucT glycosylation luciferase reporter, 24 h; percent of 100 nM tunicamycin response | reporter increase, % at 12.5 µM | 360,000 tested, 0.23% active;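 active = mean luciferase reporter signal, scaled so untreated is 0 and the glycosylation-blocking control 100, at or above a set limit in every replicate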;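 note: luciferase carries N-glycosylation sites so blocking glycosylation raises the light; 0% = median of neutral control wells and 100% = median of 100 nM tunicamycin wells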
aDG glyco act: alpha-DG glycosylation activation. 360,000 tested, 0.22% active. Pro5-aDG cells, alpha-DG glycosylation AlphaScreen (IIH6); 0% Pro5, 100% B10-LARGE cell signal. activation, % at 10 µM;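 active = activation of at least 8% versus controls, or a plate z-score of at least 8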;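 note: Pro5 are CHO cells carrying HIG-tagged alpha-DG that lacks glycosylation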
Cardio protect: myocardial damage modulation in H9c2 cells; H9c2 cardiomyocytes, H2O2 injury protection, ATPLite, 2 h; protection from H2O2 cell death, % at 20 µM; 360,000 tested, 0.63% active;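 active = compounds giving at least 50% protection of heart cells from peroxide-induced death in the single-dose screen, raw or plate-pattern-corrected value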;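 note: 0% = DMSO wells with peroxide and 100% = DMSO wells without peroxide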
Vif imaging: HIV Vif inhibition; HEK293T cells, Vif self-association by quenched fluorescence, imaging, 24 h; inhibition, % at 7.49 µM; 340,000 tested, 0.35% active; in the data active = inhibition above about 50%, passing the limit was not always enough
* marks the source's active call; other numbers are inactive results; . = no result shown. An excerpt weighted towards active compounds, which were near 1.7% of everything screened.

SMILES	ARNT TACC3 PPI	N-glyco inh	aDG glyco act	Cardio protect	Vif imaging
COc1ccc(NC(=O)CN(C)C(=O)CCCc2nc3ccccc3c(=O)[nH]2)cc1	-2.4	0.2	-0.1	31.4	23.2
COc1cc(C(=O)Nc2nc(OC)c(-c3ccccc3)c(OC)n2)cc(OC)c1OC	5.7	-3.2	-0.5	70.1*	-2.9
CCC(=O)N[C@H]1CC[C@@H](CC(=O)NCCN2CCCCC2)O[C@H]1CO	-3.3	.	.	.	.
COc1cccc(-c2cnc3c(NC(C)=O)cc(-c4ccc(C(=O)NC5CC5)cc4)cn23)c1	.	-3.8	0.4	31.5	-0.3
CC(C)NC(=O)[C@@]1(C)c2ccccc2C(=O)N(Cc2ccc(OC(F)(F)F)cc2)[C@H]1c1ccc(CO)cc1	5.3	.	.	.	.
CCCN(C)C[C@H]1Oc2cc(C#CC3CCCC3)ccc2S(=O)(=O)N([C@@H](C)CO)C[C@H]1C	2.7	.	.	.	.
Cc1cccc(/N=C/c2c(O)ccc3oc4c(c23)CCCC4)n1	0.3	-1.3	0.0	75.4*	-17.8
COC(=O)c1ccc(OCC(=O)Nc2ccccc2C(=O)NC2CC2)cc1	10.6	0.2	-0.6	56.8*	25.5
C[C@H](CO)N1C[C@H](C)[C@@H](CN(C)C(=O)c2cccnc2)Oc2ncc(-c3ccc(C#N)cc3)cc2C1=O	-9.6	.	.	.	.
COc1ccc(NS(=O)(=O)c2cccs2)cc1S(=O)(=O)N1CCOCC1	13.1	2.2	0.0	3.5	-0.5
CCCNC(=O)Nc1ccc2c(c1)OC[C@H](C)N(C(=O)C1CCCCC1)C[C@H](C)[C@H](OC)CN(C)C2=O	-6.3	.	.	.	.
C=CCN1C(=O)/C(=C2/Sc3ccccc3N2CC)SC1=S	6.9	-1.8	-0.1	-3.1	84.7*
O=C(Nc1ccc(Cl)cc1)c1nc[nH]c1C(=O)NCc1ccccc1	4.7	1.1	1.6	8.3	2.0
O=C(Nc1nc(-c2nc3ccccc3s2)cs1)C1CC1	-7.7	-8.2	0.9	-17.1	1.8
Cc1ccc(N2C(=O)CC(N(O)C3CC(=O)N(c4ccc(C)cc4)C3=O)C2=O)cc1 (stereo not given)	5.3	0.9	0.0	1.1	9.3
CN1CCN(CC(=O)N/N=C/c2ccc(F)c(F)c2)CC1	-1.9	4.1	-0.2	-2.3	-9.8
CCn1ccnc1CNCc1ccc(OCC(O)CN(C)Cc2ccccc2)cc1 (stereo not given)	46.8*	-3.6	0.1	5.2	7.2
COc1ccc(-c2nc(NC(=O)c3ccc(OCC(=O)N4CCOCC4)c(OC)c3)sc2C)cc1	-11.6	-1.2	-0.3	61.7*	-24.0
S=C(NCc1ccccc1)Nc1cccc2cnccc12	.	0.9	1.7	-23.7	-7.8
COc1cccc(/C=N/Nc2nc3ccccc3n3cnnc23)c1O	84.9*	-6.7	0.5	42.9	1.9
CC(C)NC(=O)Nc1ccc2c(c1)C(=O)N([C@@H](C)CO)C[C@@H](C)[C@H](CN(C)S(=O)(=O)c1ccc(Cl)cc1)O2	-4.6	.	.	.	.
COc1ccc(Nc2nc(Nc3ccc(OC)cc3OC)nc(N3CCN(C)CC3)n2)c(OC)c1	-3.0	-1.8	-0.6	64.4*	-17.8
C[C@@H]1CN([C@H](C)CO)C(=O)c2cc(NC(=O)Nc3ccc(F)cc3)ccc2O[C@@H]1CN(C)C	-25.7	.	.	.	.
O=C(Nc1ccc2oc(-c3ccccc3F)nc2c1)c1cncc(Br)c1	-9.5	-5.4	0.1	1.2	-8.8
C[C@@H]1CN([C@H](C)CO)C(=O)c2cc(NC(=O)Cc3ccccc3)ccc2O[C@@H]1CN(C)Cc1ccc(Cl)c(Cl)c1	2.9	.	.	.	.
SMILES	ARNT TACC3 PPI	N-glyco inh	aDG glyco act	Cardio protect	Vif imaging
Fc1ccc(-c2n[nH]c(=S)c3ccccc23)cc1	-8.3	-4.0	-0.1	-2.0	52.2*
CCOC(=O)c1cnc(-n2[nH]c(C)c(Cc3ccccc3)c2=O)[nH]c1=O	74.9*	0.6	-1.0	13.8	3.4
COc1cccc(C(=O)COc2ccc3c(C)cc(=O)oc3c2)c1	-1.6	37.5*	0.0	12.0	-3.4
O=C(CCc1ccccc1)N/N=C\C1CC=CCC1 (stereo not given)	-0.5	1.4	0.2	-2.1	-8.4
O=C(CNC(=O)c1cccs1)N/N=C/c1ccc(O)cc1O	70.4*	3.9	-0.1	36.4	-4.7
C/C(=N\NC(=O)C1COc2ccccc2O1)c1ccccn1 (stereo not given)	64.1*	-4.0	1.0	43.6	17.7
